Test results as given in PubChem BioAssay (NCATS).
Inconclusive results are not listed. Calls of active or inactive are those of the source. Calls follow the shape of the dose curve; as a rule, active = well fitted curve in the direction sought with a large enough effect; inconclusive = small, poorly fitted or top-dose-only effect, or another doubt; inactive = no such curve, though single readings can be large; an effect the other way counts as inactive or inconclusive.

Key:
[1] = Quantitative High-Throughput drug screen in 47 multiple myeloma cell lines against the NCATS MIPE library collection: OCIMY1_PLB cell viability assay (AID 1918979);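 also: 100% = DMSO-only wells and 0% = cell-free media-only wells; nearly all actives have a fitted effect of over 35% in size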
In short: (§1)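 ATP-based luminescence (CellTiter-Glo, 5 min RT incubation) quantified surviving cells following two days' treatment with MIPE 4.0 agents at 37 °C, 5% CO2.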

[2] = Quantitative High-Throughput drug screen in 47 multiple myeloma cell lines against the NCATS MIPE library collection: MM1S_ATCC cell viability assay (AID 1918980); also: nearly all actives have a fitted effect of over 45% in size; also: potency is read from the fitted curve at half-maximal effect
In short: as §1

[3] = Quantitative High-Throughput drug screen in 47 multiple myeloma cell lines against the NCATS MIPE library collection: MM1R_ATCC cell viability assay (AID 1918981); also: nearly all actives have a fitted effect of over 35% in size; also: potency is read from the fitted curve at half-maximal effect
In short: as §1

[4] = Quantitative High-Throughput drug screen in 47 multiple myeloma cell lines against the NCATS MIPE library collection: KMS28PE_JCRB cell viability assay (AID 1918983); also: nearly all actives have a fitted effect of over 35% in size; also: potency is read from the fitted curve at half-maximal effect
In short: as §1

[5] = Quantitative High-Throughput drug screen in 47 multiple myeloma cell lines against the NCATS MIPE library collection: L363_DSMZ cell viability assay (AID 1918984); also: potency is read from the fitted curve at half-maximal effect; nearly all actives have a fitted effect of over 40% in size
In short: as §1

[6] = Quantitative High-Throughput drug screen in 47 multiple myeloma cell lines against the NCATS MIPE library collection: OCIMY7_PLB cell viability assay (AID 1918987); details: OCI-MY7 myeloma viability, CellTiter-Glo ATP, 48 h; viability (% of DMSO): at 45.8 µM (top of the series); also: nearly all actives have a fitted effect of over 65% in size; also: potency is read from the fitted curve at half-maximal effect
In short: as §1

[7] = Quantitative High-Throughput drug screen in 47 multiple myeloma cell lines against the NCATS MIPE library collection: OCIMY5_PLB cell viability assay (AID 1918988); also: nearly all actives have a fitted effect of over 65% in size; also: potency is read from the fitted curve at half-maximal effect
In short: as §1

[8] = Quantitative High-Throughput drug screen in 47 multiple myeloma cell lines against the NCATS MIPE library collection: OPM1_PLB cell viability assay (AID 1918989); also: nearly all actives have a fitted effect of over 40% in size; also: potency is read from the fitted curve at half-maximal effect
In short: as §1

[9] = Quantitative High-Throughput drug screen in 47 multiple myeloma cell lines against the NCATS MIPE library collection: U266_ATCC cell viability assay (AID 1919864); also: nearly all actives have a fitted effect of over 35% in size; also: potency is read from the fitted curve at half-maximal effect;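 as to viability (% of DMSO control): 0% = media-only wells without cells and 100% = DMSO-only wells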
In short: as §1

[10] = Quantitative High-Throughput drug screen in 47 multiple myeloma cell lines against the NCATS MIPE library collection: XG6_PLB cell viability assay (AID 1919865); also: nearly all actives have a fitted effect of over 40% in size; also: potency is read from the fitted curve at half-maximal effect
In short: as §1

[11] = Quantitative High-Throughput drug screen in 47 multiple myeloma cell lines against the NCATS MIPE library collection: XG1_PLB cell viability assay (AID 1919866); also: nearly all actives have a fitted effect of over 35% in size; also: potency is read from the fitted curve at half-maximal effect
In short: as §1

[12] = Quantitative High-Throughput drug screen in 47 multiple myeloma cell lines against the NCATS MIPE library collection: UTMC2_PLB cell viability assay (AID 1919868); details: CellTiter-Glo ATP luminescence, 48 h; viability (% of DMSO control): at 45.8 µM (top of the series); also: nearly all actives have a fitted effect of over 55% in size; also: potency is read from the fitted curve at half-maximal effect;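 as to viability (% of DMSO control): 100% = DMSO-only wells and 0% = media-only wells without cells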
In short: as §1

[13] = Quantitative High-Throughput drug screen in 47 multiple myeloma cell lines against the NCATS MIPE library collection: PE2_PLB cell viability assay (AID 1919869); also: nearly all actives have a fitted effect of over 35% in size; also: potency is read from the fitted curve at half-maximal effect
In short: as §1

[14] = Quantitative High-Throughput drug screen in 47 multiple myeloma cell lines against the NCATS MIPE library collection: PCM6_Riken cell viability assay (AID 1919870); also: nearly all actives have a fitted effect of over 30% in size; also: potency is read from the fitted curve at half-maximal effect
In short: as §1

[15] = Quantitative High-Throughput drug screen in 47 multiple myeloma cell lines against the NCATS MIPE library collection: NCIH929_DSMZ cell viability assay (AID 1918978); also: nearly all actives have a fitted effect of over 35% in size; also: potency is read from the fitted curve at half-maximal effect
In short: as §1

[16] = Quantitative High-Throughput drug screen in 47 multiple myeloma cell lines against the NCATS MIPE library collection: SKMM1_PLB cell viability assay (AID 1919863); details: SKMM1 myeloma viability, CellTiter-Glo ATP, 48 h; viability: hits give low values; also: nearly all actives have a fitted effect of over 35% in size; also: potency is read from the fitted curve at half-maximal effect
In short: as §1

[17] = Quantitative High-Throughput drug screen in 47 multiple myeloma cell lines against the NCATS MIPE library collection: KMS34_JCRB cell viability assay (AID 1918985); also: nearly all actives have a fitted effect of over 40% in size; also: potency is read from the fitted curve at half-maximal effect
In short: as §1

[18] = Quantitative High-Throughput drug screen in 47 multiple myeloma cell lines against the NCATS MIPE library collection: VP6_DJ cell viability assay (AID 1919867); also: nearly all actives have a fitted effect of over 40% in size; also: potency is read from the fitted curve at half-maximal effect;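 as to viability (% of DMSO): 100% = DMSO-only wells and 0% = wells with media alone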
In short: as §1

[19] = Quantitative High-Throughput drug screen in 47 multiple myeloma cell lines against the NCATS MIPE library collection: LP1_DSMZ cell viability assay (AID 1918982); also: nearly all actives have a fitted effect of over 35% in size; also: potency is read from the fitted curve at half-maximal effect
In short: as §1

CN(C)Cc1cccc(N=C(c2ccccc2)c2c(O)[nH]c3cc(C(=O)N(C)C)ccc23)c1
active: Potency [2] 16.6 µM | Potency [3] 4.69 µM | Potency [4] 18.7 µM | Potency [5] 8.33 µM | Potency [6] 0.935 µM | Potency [7] 10.5 µM | Potency [8] 18.7 µM | Potency [9] 18.7 µM | Potency [10] 18.7 µM | Potency [11] 16.6 µM | Potency [12] 16.6 µM | Potency [13] 20.9 µM | Potency [14] 10.5 µM
inactive: Potency [1]

O=C(NCc1ccncc1)C12C[C@H]3C[C@@H](C1)CC(c1ccc(Cl)cc1)(C3)C2
inactive: Potency [15]
active: Potency [2] 13.2 µM | Potency [3] 18.7 µM | Potency [4] 23.5 µM | Potency [6] 18.7 µM | Potency [7] 18.7 µM | Potency [16] 23.5 µM | Potency [9] 16.6 µM | Potency [10] 4.69 µM

CCOc1ccc(Nc2nc(-c3c(C)nc4ccccn34)cs2)cc1
active: Potency [15] 0.0526 µM | Potency [3] 0.0059 µM | Potency [17] 0.0033 µM | Potency [7] 0.0026 µM | Potency [16] 0.264 µM
inactive: Potency [10]

O=c1cc(-c2ccc(O)cc2)oc2cc(O)cc(O)c12
inactive: Potency [12]
active: Potency [15] 6.62 µM | Potency [2] 8.33 µM | Potency [4] 18.7 µM | Potency [17] 13.2 µM | Potency [7] 10.5 µM | Potency [8] 18.7 µM | Potency [9] 20.9 µM | Potency [13] 20.9 µM

Oc1ccc(C2CCN(c3ccnc4ccccc34)CC2)cc1O
inactive: viability [16] 103%
active: Potency [15] 18.7 µM | Potency [4] 16.6 µM | Potency [5] 18.7 µM | Potency [17] 16.6 µM | Potency [7] 14.8 µM | Potency [9] 3.32 µM | Potency [10] 6.62 µM | Potency [11] 0.833 µM | Potency [18] 14.8 µM | Potency [13] 16.6 µM | Potency [14] 13.2 µM

CO[C@H]1C[C@@H]2CC[C@@H](C)[C@@](O)(O2)C(=O)C(=O)N2CCCC[C@@H]2C(=O)O[C@H]([C@H](C)C[C@@H]2CC[C@H](OC(=O)C(C)(CO)CO)[C@H](OC)C2)CC(=O)[C@H](C)C=C(C)[C@@H](O)[C@@H](OC)C(=O)[C@H](C)C[C@H](C)C=CC=CC=C1C
inactive: Potency [2]
active: Potency [15] 18.7 µM | Potency [6] 14.8 µM

COCCOc1nc(-c2ccc(Cl)c(Cl)c2)n(-c2ccc(NC(=O)CCl)cc2)n1
active: Potency [15] 13.2 µM | Potency [3] 14.8 µM | Potency [5] 8.33 µM | Potency [17] 18.7 µM | Potency [6] 16.6 µM | Potency [7] 20.9 µM | Potency [9] 26.4 µM | Potency [10] 14.8 µM | Potency [11] 16.6 µM | Potency [18] 20.9 µM | Potency [12] 20.9 µM | Potency [13] 18.7 µM | Potency [14] 16.6 µM

C[C@H](NC(=O)C(=O)Nc1ccccc1C(C)(C)C)C(=O)N[C@@H](CC(=O)O)C(=O)COc1c(F)c(F)cc(F)c1F
active: Potency [2] 11.8 µM | Potency [19] 9.35 µM | Potency [5] 0.833 µM | Potency [16] 16.6 µM
inactive: Potency [15] | Potency [3] | Potency [8] | Potency [11] | Potency [13]

CO[C@H]1C(=O)[C@]2(C)[C@@H](OC)C[C@H]3OC[C@@]3(OC(C)=O)[C@H]2[C@H](OC(=O)c2ccccc2)[C@]2(O)C[C@H](OC(=O)[C@H](O)[C@@H](NC(=O)OC(C)(C)C)c3ccccc3)C(C)=C1C2(C)C
inactive: Potency [15] | Potency [3] | Potency [19] | Potency [17] | Potency [6] | Potency [7] | Potency [8] | Potency [12] | Potency [13]
active: Potency [18] 0.001 µM | Potency [14] 0.0012 µM

CCC(=O)NC[C@H](Cc1ccc(OCCc2nc(-c3ccccc3)oc2C)cc1)NC(C)=CC(=O)c1ccc(C(F)(F)F)cc1
inactive: Potency [15] | Potency [8] | Potency [9] | Potency [14]
active: Potency [19] 18.7 µM | Potency [17] 23.5 µM | Potency [7] 18.7 µM | Potency [10] 16.6 µM | Potency [11] 5.26 µM | Potency [13] 11.8 µM

COC(=O)N[C@H](C(=O)N1CCC[C@@H]1c1ncc(-c2ccc(-c3ccc(-c4cnc([C@@H]5CCCN5C(=O)[C@@H](NC(=O)OC)C(C)C)[nH]4)cc3)cc2)[nH]1)C(C)C
inactive: Potency [12]
active: Potency [15] 26.4 µM | Potency [3] 26.4 µM | Potency [19] 18.7 µM | Potency [5] 29.6 µM | Potency [6] 18.7 µM | Potency [10] 26.4 µM | Potency [14] 26.4 µM

CC(C)[C@H](CO)Nc1nc(Nc2ccc(C(=O)O)c(Cl)c2)c2ncn(C(C)C)c2n1
active: Potency [15] 23.5 µM | Potency [4] 37.2 µM | Potency [6] 16.6 µM | Potency [8] 10.5 µM | Potency [18] 23.5 µM | Potency [13] 23.5 µM

CO[C@@H](C(=O)N1Cc2[nH]nc(NC(=O)c3ccc(N4CCN(C)CC4)cc3)c2C1)c1ccccc1
active: Potency [15] 11.8 µM | Potency [4] 6.62 µM | Potency [5] 18.7 µM | Potency [6] 0.332 µM | Potency [7] 6.62 µM | Potency [8] 8.33 µM | Potency [10] 20.9 µM | Potency [12] 0.0332 µM | Potency [13] 20.9 µM | Potency [14] 26.4 µM
inactive: Potency [1]

O=c1ccn([C@@H]2O[C@H](CO)[C@H](O)[C@H]2O)c(=O)[nH]1
inactive: Potency [1] | Potency [3] | Potency [8] | Potency [10] | Potency [11] | Potency [13] | Potency [14]
active: Potency [2] 23.5 µM | Potency [19] 14.8 µM

CC(=O)OC1C(C)OC(Oc2c(-c3ccc(O)cc3)oc3cc(O)cc(O)c3c2=O)C(O)C1OC(C)=O (stereo not drawn)
inactive: Potency [15] | Potency [19] | Potency [4] | Potency [17] | Potency [11] | Potency [18]
active: Potency [2] 20.9 µM | Potency [9] 18.7 µM
